Laboratory results as given in PubChem BioAssay (NCATS).
Where “and” joins values, the source holds several entries; their conditions need not be identical. Equal entries are not always repeated. Results filed as inconclusive are left out. Calls of active or inactive are those of the source. Calls follow the shape of the dose curve; as a rule, active = well fitted inhibition curve with a large enough effect; inconclusive = small, poorly fitted or top-dose-only effect; inactive = flat fitted curve, though single readings scatter.
% is scaled to controls: 0 for no effect and ±100 for the full control effect; potency is read from the fitted curve at half-maximal effect.

Each compound was assayed on HEK293 (assay: Cytotoxic Profiling of Annotated Libraries Using Quantitative High-Throughput Screening (AID 1296008; also: nearly all actives have a fitted effect of over 60% in size)). Details: Five cell lines viability, CellTiter-Glo ATP luminescence, 48-72 h; max response: active compounds read low.
Text: Cell-based phenotypic screening is a commonly used approach to discover biological pathways, novel drug targets, chemical probes and high-quality hit-to-lead molecules. Many hits identified from high-throughput screening campaign are ruled out through a series of follow-up potency, selectivity/specificity, and cytotoxicity assays. Prioritization of molecules with little or no cytotoxicity for a more in-depth downstream evaluation influence the future direction of projects, so cytotoxicity profiling of the screening libraries at early stage is essential for increasing the likelihood of candidate success. […] For the annotated library, we also examined the primary targets and mechanistic pathways regularly associated with cell death. To our knowledge, this is the first study to use high-throughput screening to profile large libraries for cytotoxicity assessment in both normal and cancer cell lines. In summary, the results generated here constitutes a valuable resource for the scientific community and provides insight on identifying cytotoxic compounds with particular mechanisms of action, and prioritizing compounds with suitable cytotoxicity profile for further evaluation.
A pintool (Kalypsys) was used to transfer 23 nL of compound solution to the 1536-well assay plates. After 48 or 72 hr incubation at 37 degree Celsius, 5% CO2 and 95% humidity, 2.5 uL of CellTiter-Glo (Promega) was dispensed into each well using a dispenser (Aspect Automation, St. Paul, MN) with solenoid valves (Lee Valves, Westbrook CT). Plates were left at room temperature for 10 min before imaging the ATP-coupled luminescence using a ViewLux microplate imager (PerkinElmer, Waltham, MA).
`CCN[C@@H](C)Cc1cccc(C(F)(F)F)c1` was tested, and the max response was 3.69% (inactive).
`Nc1ccccc1` was tested, and the outcome was “inactive”.
`c1ccc(CN2CCNCC2)cc1` was tested, and the max response was -21.3% (inactive).
For `CN1C(=O)CCS(=O)(=O)C1c1ccc(Cl)cc1` (stereo not given), the outcome was “inactive” and the max response was -9.62% (inactive).
With `Nc1ccccc1C(=O)O` the max response was -5.49% (inactive).
`CN1C(=O)NC(=O)C(C)(C2=CCCCC2)C1=O` (stereo not given) was tested, and the outcome was “inactive”.
For `C=CCN1C[C@H](C)N([C@H](c2ccc(C(=O)N(CC)CC)cc2)c2cccc(OC)c2)C[C@H]1C`, the max response was -3.98% (inactive) and -24.1% (inactive).
For `CCCCCN(C)CCC(O)(P(=O)(O)O)P(=O)(O)O`, the max response was -18.4% (inactive).
In the case of `CCN(CCO)CCn1c(Cc2ccccc2)nc2c1c(=O)n(C)c(=O)n2C`, the max response is reported as -6.17% (inactive).
`O=C(O)/C=C\C(=O)O` was tested, and the max response was -3.36% (inactive).
For `NNc1ccccc1`, the max response was 3.08% (inactive).
`NCCc1ccc(O)cc1` was tested, and the outcome was “inactive”.
`O=C1CN=C(c2ccccc2)c2cc([N+](=O)[O-])ccc2N1` was tested, and the max response was -13.4% (inactive).
`COc1cc(OC)c(OC)cc1C=O` was tested, and the max response was -6.96% (inactive) and the outcome was “inactive”.
With `COP(=S)(OC)Oc1ccc(SC)c(C)c1` the max response was -0.0428% (inactive).
`CC(C)c1cccc(C(C)C)c1O` was tested, and the max response was -6.49% (inactive) and the outcome was “inactive”.
For `COc1cc(CCN)cc(OC)c1OC`, the max response was -9.62% (inactive).
In the case of `COC(=O)C(Cl)C(=O)OC`, the outcome is reported as “inactive”.
`CN1C(=O)COc2c(C(=O)NC3CN4CCC3CC4)cc(Cl)cc21` (stereo not given) was tested, and the max response was -5.69% (inactive) and -2.96% (inactive).
`CCCOC(=O)c1cncn1C(C)c1ccccc1` (stereo not given) was tested, and the max response was 1.16% (inactive).
With `NC(=O)CS(=O)C(c1ccccc1)c1ccccc1` (stereo not given) the max response was 2.52% (inactive).
With `CNCC(=O)c1ccc(O)c(O)c1` the max response was 3.33% (inactive).
`CCC(C)(C)c1ccc(O)cc1` was tested, and the outcome was “inactive”.
With `Nc1nc(N)nc(NC2CC2)n1` the max response was -46.2% (inactive).
In the case of `COc1ccc2c3c1O[C@H]1[C@H](O)CC[C@H]4[C@@H](C2)N(C)CC[C@@]341`, the max response is reported as -4.59% (inactive).
In the case of `O=C(N/N=C/c1ccc([N+](=O)[O-])o1)c1cc([N+](=O)[O-])cc([N+](=O)[O-])c1O`, the max response is reported as 1.49% (inactive).
`Oc1ccc(Cl)cc1` was tested, and the outcome was “inactive”.
In the case of `NC(=O)c1cc([N+](=O)[O-])cc([N+](=O)[O-])c1`, the max response is reported as -2.7% (inactive).
`CCCCCCCCCC(=O)O[C@H]1CC[C@H]2[C@@H]3CCC4=CC(=O)CC[C@@H]4[C@H]3CC[C@]12C` was tested, and the max response was -2.03% (inactive).
With `C[C@]12CCC(=O)C=C1CC[C@@H]1[C@H]3CC[C@](C)(O)[C@@]3(C)CC[C@@H]12` the Potency was 30.9 µM (active).
For `CCC(C)C(C)(COC(N)=O)COC(N)=O` (stereo not given), the outcome was “inactive”.
With `C[C@]12CC[C@@H]3c4ccc(OC(=O)N(CCCl)CCCl)cc4CC[C@H]3[C@@H]1CC[C@@H]2O` the Potency was 29.9 µM (active).
`C#CC(O)(C=CCl)CC` (stereo not given) was tested, and the max response was -13.2% (inactive).
With `CNC(C)(C)Cc1ccccc1` the max response was -3.64% (inactive).
`O=c1[nH]oc2c1CCNC2` was tested, and the max response was -2.62% (inactive).
With `CCC1(c2ccc(N)cc2)CCC(=O)NC1=O` (stereo not given) the max response was 4.46% (inactive) and the outcome was “inactive”.
